Bioassay records as filed in PubChem.
Compounds with a hit are over-represented: about 2.4% of the library has one in this group of screens.
WRN helicase inh = qHTS for Inhibitors of WRN Helicase | Bifunctional 3'-5' exonuclease/ATP-dependent helicase WRN (Homo sapiens), Q14191 | WRN helicase unwinding, fluorescent forked duplex, kinetic | Potency, µM (series often up to 114 µM), for the others: at the top dose activity change, negative = inhibition, most hits filed as inhibitors | actives 0.46% (n = 360,000); further: on the % scale 0 is the no-effect control and ±100 the full control effect; nearly all actives have a fitted effect of over 55% in size
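WRN at 20 nM final preincubated with compound 15 min at room temperature; reaction started with 100 nM fluorophore/quencher forked duplex oligonucleotide and 2 mM ATP final. Unwinding followed kinetically by red fluorescence (ex 525, em 598 nm).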
FEN1 inh = qHTS Assay for the Inhibitors of Human Flap endonuclease 1 (FEN1); P39748; Recombinant FEN1 flap cleavage, fluorescence, 15 min; Potency, µM (doses to about 114 µM), for the others: at the top dose activity change, negative = inhibition, actives largely listed as inhibitors; actives 0.35% (n = 390,000); AID 588795, 2011; further: on the % scale 0 is the no-effect control and ±100 the full control effect; nearly all actives have a fitted effect of over 65% in size
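Nuclease activity of 10 nM FEN1 was measured after 15 min of room-temperature exposure to titrated compounds, by adding 50 nM flap substrate and reading plates at 0 and 15 min.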
Pol iota inh = qHTS for Inhibitors of Polymerase Iota; Pol iota fluorescent replication assay, 10 min; Potency, µM (titrated, usually from 115 µM), inactives show at the highest dose activity, negative = inhibition, hits mostly inhibitors; actives 1% (n = 390,000)
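Fluorescent replication assay read twice, at 0 min and 10 min after adding 50 nM (final) substrate. Enzyme (10 nM) and compounds were first incubated 15 min at room temperature; enzyme-free buffer wells were negative controls.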
Pol kappa inh = qHTS for Inhibitors of Polymerase Kappa | DNA polymerase kappa (Homo sapiens), Q9UBT6 | purified Pol kappa, fluorescent DNA synthesis assay, 10 min | Potency, µM (highest dose often 107 µM), for the others: at the highest dose activity, negative = inhibition, actives largely listed as inhibitors | actives 0.53% (n = 400,000) | AID 588579, 2011; further: on the % scale 0 is the no-effect control and ±100 the full control effect
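Activity was followed as the change in fluorescence between reads at 0 and 10 min after starting the reaction with 50 nM substrate. Beforehand, 10 nM polymerase had been preincubated with compound for 15 min at room temperature.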
POLH inh = qHTS for Inhibitors of Polymerase Eta; AID 588591, 2011; DNA polymerase eta (Homo sapiens), Q9Y253; recombinant Pol eta, fluorescent DNA replication assay; Potency, µM (series often up to 114 µM), for inactives: top-dose activity change, negative = inhibition, actives largely listed as inhibitors; actives 1.2% (n = 390,000); further: on the % scale 0 is the no-effect control and ±100 the full control effect
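Fluorescent replication assay: 50 nM final substrate added after a 15 min room-temperature compound preincubation with 10 nM enzyme. Signal taken at 0 min and again at 10 min.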
POLB inh = qHTS Assay for Inhibitors of DNA Polymerase Beta. P06746. Pol beta primer extension/strand displacement, fluorescence kinetic. Potency, µM (titrated, usually from 114 µM), inactives show at the top dose activity change, negative = inhibition, usual class: inhibitors. actives 1.3% (n = 340,000); further: on the % scale 0 is the no-effect control and ±100 the full control effect
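10 nM enzyme + cpd, 15 min RT; start with substrate 50 nM final; read 0 min and after 10 min RT. Corrected, normalized data; 4-parameter Hill curve fit.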
Starred values were filed as active, the others as inactive; ? = inconclusive; . = not tested or not shown; [ ] = dose if it differs, or a comment. The call rests on the fitted dose curve; in most records, active means well fitted curve in the direction sought with a large enough effect; inconclusive means small, poorly fitted or top-dose-only effect, or another doubt; inactive means no such curve, though single readings can be large; an effect the other way counts as inactive or inconclusive. Potency means the concentration at half of the fitted maximal effect.

SMILES	WRN helicase inh	FEN1 inh	Pol iota inh	Pol kappa inh	POLH inh	POLB inh
COc1ccc(-c2nc(N3CCN(S(=O)(=O)c4ccc(C)cc4)CC3)c3ccccc3n2)cc1	.	-19%	?	-22%	.	.
COC(=O)[C@@]1(Sc2ccc(C)cc2)CC(=O)N[C@@H]1c1ccc(C(F)(F)F)cc1	4%	.	.	.	.	.
CSc1nsc(/C=C/Nc2ccc(F)cc2F)c1C#N	-35%[57.1 µM]	-13%	119%	-22%	5%	-8%
Cc1cc(C)c2c(N)c(C(=O)Nc3ncc(C)s3)sc2n1	-25%	?	-11%	-25%	-16%	45µM*
O=C(O)C1Nc2c(C(=O)N3CCOCC3)cccc2C2C=CCC12 (configuration not stated)	56µM*	?	11µM*	45µM*	3.2µM*	20µM*
COc1cc(C2OCC3C(c4ccc(OC5OC(CO)C(O)C(O)C5O)c(OC)c4)OCC23)ccc1O (configuration not stated)	0%[11.6 µM]	10%	71µM*	?	?	?
O=C(Nc1nc(-c2ccccn2)cs1)C1CC(=O)N(c2ccc3c(c2)OCCO3)C1 (configuration not stated)	-9%[11.6 µM]	7%	20µM*	?	?	13µM*
O=C(O)c1ccccc1-n1cnnn1	-1%	20%	-7%	-24%	2%	0%
CC(CNC(=O)c1ccc(Cn2c(=O)c3cccn3c3cccnc32)cc1)c1ccccc1 (configuration not stated)	.	-13%	10%	-3%	9%	36%
Cc1nn(C)c(C)c1N1C(=O)c2cccc3c(N)ccc(c23)C1=O	?	2%	-3%	-21%	-17%	-9%
CCOC(=O)c1c2c([nH]c(=S)c1C#N)CCCC2	-27%	-7%	?	-17%	79µM*	?
O=C(Cn1cc(C(=O)c2ccco2)c2ccccc21)Nc1ccccc1	3%	4%	6%	3%	-19%	?
O=Cc1[nH]c2ccccc2c1N(C(=O)CCl)c1ccccc1	-6%	0%	?	-11%	20µM*	-10%
Cc1c(NC(=O)/C(C#N)=C/c2ccc(-c3ccc(Cl)c(Cl)c3)o2)c(=O)n(-c2ccccc2)n1C	-3%	-2%	102%	-2%	-14%	-23%
Cc1ccc(-c2ccc(/C=C3/NC(=O)NC3=O)o2)cc1[N+](=O)[O-]	-29%	-21%	50µM*	?	?	-4%
COc1cc(C(=O)Nc2cc3c(cc2C)n(C)c(=O)c(=O)n3C)cc(OC)c1OC	.	-3%	-5%	13%	-10%	-13%
COC(=O)c1c(NC(=O)c2ccccc2)sc(C(=O)c2ccccc2)c1C	-6%	-3%	-11%	-10%	-5%	39%
CCOC(=O)c1cccc(NC(=O)Cn2nc3c(cc2=O)CCCC3)c1	.	-7%	7%	5%[60.1 µM]	-7%	36%
CN(C)S(=O)(=O)c1cccc(-c2nn(-c3ccccc3)cc2/C=C2\SC(=S)NC2=O)c1	50µM*	?	?	?	14µM*	20µM*
O=C(CN1C(=O)NC2(CCOc3ccccc32)C1=O)c1ccc[nH]1 (configuration not stated)	-10%	18%	40µM*	-19%	?	.
COc1ccccc1N1CCN(c2ncc3c(n2)CCN(Cc2ccccc2C)C3)CC1	.	1%	16%	-12%[60.1 µM]	-21%	-1%
OC[C@H]1O[C@H](n2cnc3c(N[C@H]4CCC[C@@H]4O)ncnc32)[C@H](O)[C@@H]1O	.	.	.	-11%[60.1 µM]	.	.
CC(=O)Nc1ccc(OCC(O)CN2CCN(c3cc(Cl)ccc3C)CC2)cc1 (configuration not stated)	-9%	-6%	7%	0%	-10%	6%
COc1ccc(C(=O)COC(=O)c2cccnc2Cl)c(OC)c1	-10%[57.1 µM]	-6%	40µM*	?	50µM*	13µM*
CCOc1ccc(-n2c(=S)sc3c(=O)[nH]c(SCC(=O)NCc4ccco4)nc32)cc1	-24%	9%	?	-32%	56µM*	35µM*
SMILES	WRN helicase inh	FEN1 inh	Pol iota inh	Pol kappa inh	POLH inh	POLB inh
O=S1(=O)Nc2c(cc(Cl)c3ccc(Cl)nc23)-c2ccccc21	.	?	?	79µM*	.	.
O=C(c1ccncc1)N1C2C=CC(C2)C1(C(F)(F)F)C(F)(F)F (configuration not stated)	.	.	.	.	.	-4%
CCC(C)(C)C1CCC2(CC1)NC(=O)N(CC(=O)N1CCN(c3ccccc3OC)CC1)C2=O (configuration not stated)	15%	.	.	.	-7%	.
CCOC(=O)c1cc(-c2ccc(F)cc2)n(CC(=O)NC2CCCCCC2)c1C	.	-13%	8%	-8%[60.1 µM]	-2%	14%
COc1cc2c(NC3CCN(C)CC3)nc(N3CCCN(C)CC3)nc2cc1OCCCCN(C)C	.	28µM*	?	0%	.	.
O=C(Nc1ncnc2sc3c(c12)CCCCC3)c1ccco1	2%	4%	-4%	-8%	22µM*	7%
O=c1[nH]c(=O)n(Cc2ccccc2)c2nc(-c3cccs3)n(CCO)c12	-11%	-15%	-15%	-7%	-2%	35µM*
CCOC(=O)c1ccc(NC(=O)N2CC3CCCN3c3ccccc32)cc1 (configuration not stated)	.	3%	-15%	-15%	-21%	0%
O=C(Cn1ncc(Cl)c(Cl)c1=O)N1CCN(Cc2ccccc2)CC1	-10%	20%	35µM*	0%	?	28µM*
COc1cc2c(NC3CCN(C)CC3)nc(N3CCCN(C)CC3)nc2cc1OCCCN(C)C	.	22µM*	?	-37%	.	.
C/C(=N\Nc1nc(-c2ccc(C)cc2C)cs1)c1cc2ccccc2oc1=O	-14%	-9%	1%	-7%	-9%	22µM*
COCc1c(C(=O)N2CCc3ccccc32)oc2ccccc12	-2%[11.6 µM]	-13%	79µM*	?	-98%	-11%
c1cc(N2CCOCC2)ccc1-c1ccc2nncn2c1	3%	.	.	.	.	.
O=C(CN1C(=O)CCc2cc(S(=O)(=O)N3CCOCC3)ccc21)NCc1ccc(Cl)cc1	.	-9%	9%	-5%[60.1 µM]	-9%	24%
CCOc1ccc(NC(=O)CSc2nc3cc(C(=O)NCC4CCCO4)ccc3c(=O)n2CC2CCCO2)cc1 (configuration not stated)	12%	.	.	.	-12%	.
CCc1ccc(C(=O)Cn2ncc(Cl)c(Cl)c2=O)cc1	-10%[11.6 µM]	-3%	?	-17%	?	50µM*
